For some of these results: Potency and affinity values are given separately.

Results on eleven compounds are retold here after ChEMBL document CHEMBL3988442, “University of Dundee, Small-Polar-MMV Screening Library” (2021).

What all share (design): scale not given: direction of the effect not stated beside the values
For assay [1], the target named is Protein translocase subunit SecA (Escherichia coli (strain K12)) (UniProt P10408). As to the kind of experiment: Assay to Identify E. coli SecA ATPase Inhibitors. It counts as functional. To be noted: 30 µM.
For assay [2], the target named is T1, Ubiquitin-activating enzyme e1, putative (Leishmania donovani (strain BPK282A1)) (UniProt E9BSI1).
T1 sequence (whole entry): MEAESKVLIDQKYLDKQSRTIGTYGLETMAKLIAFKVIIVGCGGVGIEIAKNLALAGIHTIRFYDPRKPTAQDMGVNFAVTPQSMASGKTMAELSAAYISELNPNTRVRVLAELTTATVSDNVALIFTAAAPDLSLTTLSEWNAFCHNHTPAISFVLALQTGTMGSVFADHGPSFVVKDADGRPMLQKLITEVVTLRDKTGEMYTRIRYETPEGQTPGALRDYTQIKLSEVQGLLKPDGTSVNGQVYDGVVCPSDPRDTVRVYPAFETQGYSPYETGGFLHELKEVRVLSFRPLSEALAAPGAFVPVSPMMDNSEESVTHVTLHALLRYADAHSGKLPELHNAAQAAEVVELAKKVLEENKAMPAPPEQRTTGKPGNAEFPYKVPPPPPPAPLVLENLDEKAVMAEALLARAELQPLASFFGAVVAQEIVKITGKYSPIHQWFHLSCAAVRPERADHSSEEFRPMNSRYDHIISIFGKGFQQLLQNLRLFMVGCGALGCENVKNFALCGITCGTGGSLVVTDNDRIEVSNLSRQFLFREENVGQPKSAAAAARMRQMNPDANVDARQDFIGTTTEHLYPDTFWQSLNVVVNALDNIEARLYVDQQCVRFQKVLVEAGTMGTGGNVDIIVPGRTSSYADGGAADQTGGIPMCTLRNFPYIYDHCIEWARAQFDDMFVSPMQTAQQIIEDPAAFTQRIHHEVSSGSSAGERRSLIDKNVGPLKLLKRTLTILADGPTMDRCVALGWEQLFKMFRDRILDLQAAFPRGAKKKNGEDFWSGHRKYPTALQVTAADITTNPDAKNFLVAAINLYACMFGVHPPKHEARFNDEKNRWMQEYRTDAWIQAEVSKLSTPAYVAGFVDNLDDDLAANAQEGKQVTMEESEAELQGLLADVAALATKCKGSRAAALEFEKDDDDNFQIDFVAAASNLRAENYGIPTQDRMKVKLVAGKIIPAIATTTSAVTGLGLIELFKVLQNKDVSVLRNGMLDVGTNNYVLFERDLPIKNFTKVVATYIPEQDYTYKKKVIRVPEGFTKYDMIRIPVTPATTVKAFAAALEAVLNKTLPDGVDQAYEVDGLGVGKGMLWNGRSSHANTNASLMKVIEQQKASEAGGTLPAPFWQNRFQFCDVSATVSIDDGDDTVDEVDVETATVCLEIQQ
Put plainly: Leishmania donovani Ubiquitin Activating Enzyme (LdE1). It counts as functional. To be noted: 30 µM.

The target of assay [3] is AMP-activated protein kinase, AMPK (Homo sapiens) (UniProt P54646+O43741+P54619+Q9UGJ0+Q9Y478+Q13131+Q9UGI9). As to the kind of experiment: AMP-dependent Kinase enzyme assay. An in vitro enzyme assay that detects ADP turnover that is directly proportional to AMPK activity. This uses naive AMPK that is activated during the assay with MK-8722. It counts as functional. The following applies: 30 µM.

The target in assay [4] is Sialic acid-binding Ig-like lectin 9 (Homo sapiens) (UniProt Q9Y336). As to the kind of experiment: Hs-Siglec9 ALPHAscreen SOP 20170721. The following applies: 10 µM.
A further assay deals with Trypanosoma cruzi. As to the kind of experiment: Trypanosoma cruzi phosphomannomutase and mannose-1-phosphate guanylyltransferase assay. It counts as functional. To be noted: 10 µM.
Assay [5] has as its target T2, Arginase-2, mitochondrial (Homo sapiens) (UniProt P78540).
T2 sequence (whole entry): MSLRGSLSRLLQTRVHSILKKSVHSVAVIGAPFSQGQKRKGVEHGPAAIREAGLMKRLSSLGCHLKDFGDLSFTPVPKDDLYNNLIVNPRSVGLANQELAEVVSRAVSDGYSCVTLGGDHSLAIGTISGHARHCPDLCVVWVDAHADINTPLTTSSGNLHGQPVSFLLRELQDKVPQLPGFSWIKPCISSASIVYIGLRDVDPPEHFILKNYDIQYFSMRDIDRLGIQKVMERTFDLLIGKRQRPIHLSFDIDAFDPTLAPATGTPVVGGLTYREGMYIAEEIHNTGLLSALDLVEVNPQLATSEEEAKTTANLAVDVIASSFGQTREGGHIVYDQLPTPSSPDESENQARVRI
Put plainly: in vitro enzyme assay to detect the production of urea directly proportional to the activity of Arginase II. Note: in the data most compounds retested in dose-response had high values. It counts as functional. To be noted: 33.3 µM.

The target in assay [6] is T3, Proteasome subunit beta (Trypanosoma cruzi) (UniProt O96673).
T3 sequence (whole entry): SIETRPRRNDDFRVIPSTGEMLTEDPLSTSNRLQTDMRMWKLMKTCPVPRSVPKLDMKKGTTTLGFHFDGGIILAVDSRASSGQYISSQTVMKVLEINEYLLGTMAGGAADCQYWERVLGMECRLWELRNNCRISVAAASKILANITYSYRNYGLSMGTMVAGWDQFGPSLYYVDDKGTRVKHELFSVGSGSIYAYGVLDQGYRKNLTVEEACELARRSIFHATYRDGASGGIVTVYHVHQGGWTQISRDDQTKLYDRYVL
Put plainly: Trypanosoma cruzi proteasome chymotrypsin-like activity (TcProtChymo) assay. Note: in the data most compounds retested in dose-response had high values. The following applies: 9.37 µM. Format: functional.

For another assay, the species on record is Homo sapiens. Put plainly: To identify inhibition of the IFN signalling (Jak-Stat) pathway via expression of an eGFP reporter gene under the control of an IFN-stimulated response element (ISRE) containing MxA promoter. To be noted: 30 µM. It counts as functional.
Assay [7] has as its target T4, Tyrosyl-tRNA synthetase, putative (Trypanosoma cruzi (strain CL Brener)) (UniProt Q4DSP6).
T4 sequence (whole entry): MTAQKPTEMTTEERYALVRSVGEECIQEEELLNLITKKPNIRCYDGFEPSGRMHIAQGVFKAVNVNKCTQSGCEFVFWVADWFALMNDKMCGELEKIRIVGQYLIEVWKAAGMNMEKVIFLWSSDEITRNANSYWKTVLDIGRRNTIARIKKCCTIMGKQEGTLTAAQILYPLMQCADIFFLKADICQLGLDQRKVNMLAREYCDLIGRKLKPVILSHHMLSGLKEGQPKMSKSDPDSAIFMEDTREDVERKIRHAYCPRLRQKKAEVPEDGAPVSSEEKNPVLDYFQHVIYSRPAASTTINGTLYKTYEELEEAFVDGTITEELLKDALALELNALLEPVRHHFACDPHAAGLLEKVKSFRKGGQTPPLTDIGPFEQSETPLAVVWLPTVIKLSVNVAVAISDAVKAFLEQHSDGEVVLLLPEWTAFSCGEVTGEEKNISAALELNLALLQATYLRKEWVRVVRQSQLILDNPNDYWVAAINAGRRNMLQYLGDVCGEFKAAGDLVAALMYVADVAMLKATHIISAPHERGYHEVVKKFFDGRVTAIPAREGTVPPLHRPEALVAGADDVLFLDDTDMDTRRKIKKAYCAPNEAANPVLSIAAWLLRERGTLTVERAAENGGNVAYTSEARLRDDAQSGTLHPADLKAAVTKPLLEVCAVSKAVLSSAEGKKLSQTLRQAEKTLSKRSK
As to the kind of experiment: Trypanosoma cruzi tyrosyl tRNA synthetase (TcYRS) _High Tyrosine SOP. Note: in the data most compounds retested in dose-response had high values. The following applies: 30 µM. It counts as functional.

Assay [8] addresses T4, Tyrosyl-tRNA synthetase, putative (Trypanosoma cruzi (strain CL Brener)). Put plainly: Trypanosoma cruzi tyrosyl tRNA synthetase (TcYRS) SOP. Format: functional. To be noted: 30 µM.
Assay [9] addresses Chromo domain-containing protein 1 (Saccharomyces cerevisiae (strain ATCC 204508 / S288c) (Baker's yeast)) (UniProt P32657). As to the kind of experiment: ScCHD-1 Enzyme Inhibition Assay. Note: in the data most compounds retested in dose-response had high values. It counts as functional. The following applies: 30 µM.

Sequence of Protein translocase subunit SecA (Escherichia coli (strain K12)) (P10408 whole entry): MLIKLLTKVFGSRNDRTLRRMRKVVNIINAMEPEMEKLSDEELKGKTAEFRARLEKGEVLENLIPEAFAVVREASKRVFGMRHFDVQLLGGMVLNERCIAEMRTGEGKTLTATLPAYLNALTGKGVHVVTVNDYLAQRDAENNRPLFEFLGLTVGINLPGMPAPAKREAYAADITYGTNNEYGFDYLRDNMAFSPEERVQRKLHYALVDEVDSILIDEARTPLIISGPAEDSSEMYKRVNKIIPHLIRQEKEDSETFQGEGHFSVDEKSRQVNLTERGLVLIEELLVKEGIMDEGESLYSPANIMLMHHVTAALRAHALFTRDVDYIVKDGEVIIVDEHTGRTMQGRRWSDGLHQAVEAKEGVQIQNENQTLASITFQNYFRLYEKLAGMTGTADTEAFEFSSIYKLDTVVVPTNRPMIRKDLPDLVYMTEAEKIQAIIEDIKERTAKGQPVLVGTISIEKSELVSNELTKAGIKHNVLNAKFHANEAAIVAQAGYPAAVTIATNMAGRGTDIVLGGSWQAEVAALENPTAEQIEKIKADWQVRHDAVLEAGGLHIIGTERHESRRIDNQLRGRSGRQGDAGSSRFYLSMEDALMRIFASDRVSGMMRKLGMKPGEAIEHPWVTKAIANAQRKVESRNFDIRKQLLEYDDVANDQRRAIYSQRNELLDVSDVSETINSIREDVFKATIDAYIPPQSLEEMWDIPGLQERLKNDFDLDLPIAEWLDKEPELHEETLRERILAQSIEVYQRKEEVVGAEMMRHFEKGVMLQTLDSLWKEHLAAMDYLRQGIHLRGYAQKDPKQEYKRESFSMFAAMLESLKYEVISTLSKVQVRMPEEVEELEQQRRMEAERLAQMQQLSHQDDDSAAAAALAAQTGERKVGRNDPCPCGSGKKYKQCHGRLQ
Sequence of Sialic acid-binding Ig-like lectin 9 (Homo sapiens) (Q9Y336 whole entry): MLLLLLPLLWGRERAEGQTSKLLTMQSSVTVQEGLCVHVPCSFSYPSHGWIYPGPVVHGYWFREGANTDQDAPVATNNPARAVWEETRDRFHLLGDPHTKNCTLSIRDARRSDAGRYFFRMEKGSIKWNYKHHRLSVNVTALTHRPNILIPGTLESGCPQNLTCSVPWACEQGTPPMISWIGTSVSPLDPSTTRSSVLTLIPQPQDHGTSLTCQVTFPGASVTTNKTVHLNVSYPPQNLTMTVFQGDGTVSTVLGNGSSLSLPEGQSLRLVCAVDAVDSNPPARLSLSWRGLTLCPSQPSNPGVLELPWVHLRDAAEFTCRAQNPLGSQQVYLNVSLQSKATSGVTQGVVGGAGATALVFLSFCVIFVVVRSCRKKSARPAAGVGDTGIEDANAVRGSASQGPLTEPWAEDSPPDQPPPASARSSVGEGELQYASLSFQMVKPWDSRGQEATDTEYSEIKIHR
Sequence of Chromo domain-containing protein 1 (Saccharomyces cerevisiae (strain ATCC 204508 / S288c) (Baker's yeast)) (P32657 whole entry, the tested form may be a part): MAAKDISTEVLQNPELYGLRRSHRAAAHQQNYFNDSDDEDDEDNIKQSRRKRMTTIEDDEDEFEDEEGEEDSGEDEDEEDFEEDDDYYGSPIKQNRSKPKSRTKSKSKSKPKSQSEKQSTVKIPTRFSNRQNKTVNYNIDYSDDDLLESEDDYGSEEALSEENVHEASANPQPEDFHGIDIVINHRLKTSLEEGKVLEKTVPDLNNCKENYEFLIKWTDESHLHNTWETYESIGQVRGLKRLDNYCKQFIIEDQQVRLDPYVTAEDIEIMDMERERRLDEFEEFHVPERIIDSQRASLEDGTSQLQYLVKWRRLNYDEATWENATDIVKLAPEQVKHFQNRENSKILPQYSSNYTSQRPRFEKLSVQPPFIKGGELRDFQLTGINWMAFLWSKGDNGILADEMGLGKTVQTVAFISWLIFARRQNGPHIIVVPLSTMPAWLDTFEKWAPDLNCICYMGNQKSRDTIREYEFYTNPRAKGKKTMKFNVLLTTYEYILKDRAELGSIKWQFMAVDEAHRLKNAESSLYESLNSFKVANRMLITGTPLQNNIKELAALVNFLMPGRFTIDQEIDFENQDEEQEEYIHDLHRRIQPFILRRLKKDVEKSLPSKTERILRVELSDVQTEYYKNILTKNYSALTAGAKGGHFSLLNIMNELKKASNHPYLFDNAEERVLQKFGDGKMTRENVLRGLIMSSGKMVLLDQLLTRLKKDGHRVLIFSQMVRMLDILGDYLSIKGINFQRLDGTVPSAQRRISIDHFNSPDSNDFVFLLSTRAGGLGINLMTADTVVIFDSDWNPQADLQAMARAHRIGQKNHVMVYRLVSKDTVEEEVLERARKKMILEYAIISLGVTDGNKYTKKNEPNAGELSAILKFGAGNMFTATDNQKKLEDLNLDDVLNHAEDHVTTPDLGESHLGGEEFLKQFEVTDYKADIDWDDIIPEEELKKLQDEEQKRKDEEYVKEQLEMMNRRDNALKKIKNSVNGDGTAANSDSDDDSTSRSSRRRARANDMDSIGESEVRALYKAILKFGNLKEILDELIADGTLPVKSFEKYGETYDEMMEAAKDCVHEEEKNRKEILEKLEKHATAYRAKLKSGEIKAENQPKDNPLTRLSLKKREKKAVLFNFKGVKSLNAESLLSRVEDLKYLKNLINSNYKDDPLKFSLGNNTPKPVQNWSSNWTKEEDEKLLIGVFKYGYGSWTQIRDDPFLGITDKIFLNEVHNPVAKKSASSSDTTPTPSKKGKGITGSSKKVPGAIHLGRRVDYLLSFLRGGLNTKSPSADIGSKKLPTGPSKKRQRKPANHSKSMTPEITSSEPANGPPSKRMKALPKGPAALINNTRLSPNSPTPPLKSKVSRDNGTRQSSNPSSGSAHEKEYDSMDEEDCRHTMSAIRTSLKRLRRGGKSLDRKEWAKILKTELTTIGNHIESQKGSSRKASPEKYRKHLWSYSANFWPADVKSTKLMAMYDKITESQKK

As for `Cc1cc(C(=O)N2CCCCC2C)ccc1NCC(=O)N1CCOCC1` (stereo unspecified), the Percent Effect is -3.46% in assay [1]; 18.2% in [2]; 9.95% in assay [3]; -0.936% in assay [4]; 8.8% in the assay with Trypanosoma cruzi; 5.69% in assay [5]. For the same compound, the Percent Effect in [6] was 15.5%; in the assay listed under Homo sapiens it was 29.1%; in assay [7] it was -2.91%; in assay [8], 24.4%; in [9] it was -5.86%.

As to `COc1ccc(C(=O)N(C)Cc2nnc3ccccn23)c(OC)c1`, the Percent Effect in [1] is -4.19%; in assay [2], -5.2%; in assay [3], 1.07%; in assay [4] it was 4.72%; with Trypanosoma cruzi, 2.06%; in assay [5] it was -1.47%. Further, the Percent Effect is 12.5% in [6]; -2.12% in the assay listed under Homo sapiens; 2.86% in assay [7]; 14.1% in assay [8]; -15.8% in assay [9].

Regarding `CN(C(=O)Cn1nc(-c2ccc(F)cc2)oc1=O)C1CCS(=O)(=O)C1` (stereo unspecified), the Percent Effect in assay [1] is 0.314%; in assay [2], 20.8%; in [3], -6.94%; in [4], 6.92%; with Trypanosoma cruzi, 0.291%; in assay [5] it was 0%. The Percent Effect in [6] was 19.3%; in the assay filed under Homo sapiens it was 13.6%; in assay [7] it was 2.1%; in assay [8], 10.3%; in assay [9], -6.7%.

On to `Cc1cnn(CCNCC(O)COc2ccc(C#N)cc2)c1` (stereo unspecified), for which the Percent Effect is -4.77% in assay [1]; 15.2% in assay [2]; -8.43% in [3]; 8.11% in [4]; 1.42% with Trypanosoma cruzi; 2.28% in assay [5]. The Percent Effect in [6] is 8.44%; in the assay filed under Homo sapiens, -3.4%; in [7], 5.42%; in assay [8], 13.9%; in assay [9] it was -5.58%.

Turning to `Cc1noc(Cl)c1CCC(=O)N1CCN(c2ncccn2)CC1`, the Percent Effect in [1] is -1.95%; in assay [2], 10.5%; in [3] it was -1.41%; in assay [4], -4.66%; in the assay with Trypanosoma cruzi, -11.1%; in assay [5] it was 5.75%. Moreover, the Percent Effect in assay [6] was determined as 7.02%; in the assay filed under Homo sapiens, 21.6%; in assay [7], 5.42%; in assay [8], 13.6%; in assay [9] it was 1.74%.

In the case of `CNC(=O)CC1CCN(Cc2nc(-c3ccc(SC)cc3)oc2C)CC1`, the Percent Effect in [1] is -7%; in assay [2] it was 2.7%; in assay [3] it was -0.898%; in assay [4], 2.66%; with Trypanosoma cruzi, -2.7%; in assay [5], -0.952%. Besides, the Percent Effect was 11.7% in [6]; 13.2% in the assay listed under Homo sapiens; 7.94% in assay [7]; 0% in assay [8]; -2.7% in assay [9].

`COCCN(C)C(=O)c1ccc(OC)cc1O`: the Percent Effect in [1] is -7.04%; in assay [2], 0%; in assay [3], 0.346%; in [4], 2.75%; in the assay with Trypanosoma cruzi, -4.17%; in assay [5], 2.4%. Moreover, the Percent Effect in [6] was 18.2%; in the assay filed under Homo sapiens, 8.7%; in [7] it was 4.17%; in assay [8] it was 8.64%; in [9], 3.68%.

In the case of `COc1ccc2c(c1)C1(CCN(Cc3ccoc3)CC1)N(C)CC2`, the Percent Effect was -1.9% in assay [1]; 5.2% in [2]; 2.57% in assay [3]; 3.45% in [4]; -0.0986% in the assay on Trypanosoma cruzi; -7.1% in assay [5]. Also, the Percent Effect in assay [6] is 20%; in the assay filed under Homo sapiens, -0.746%; in [7] it was -1.06%; in [8] it was 8.97%; in assay [9], -9.11%.

With `Cc1ccc(CN2CCOC3(CCCN(C(=O)c4ccco4)C3)C2)s1` (stereo unspecified), the Percent Effect is -0.789% in [1]; 15.6% in assay [2]; -0.0266% in assay [3]; 8.56% in assay [4]; 5.41% in the assay on Trypanosoma cruzi; -19.3% in [5]. The Percent Effect in assay [6] is 17.6%; in the assay listed under Homo sapiens it was -8.94%; in assay [7], 6.45%; in [8], 13.6%; in [9] it was -2.11%.

On to `COc1ccc(CN(Cc2cncn2C)CC2CCCO2)c(OC)c1` (stereo unspecified), for which the Percent Effect is -2.55% in [1]; 17.6% in assay [2]; 4.23% in assay [3]; -4.44% in [4]; -0.79% in the assay with Trypanosoma cruzi; 0.696% in [5]. In addition, the Percent Effect in assay [6] was 20%; in the assay listed under Homo sapiens, 17.5%; in assay [7] it was 5.38%; in [8], 14.3%; in [9] it was -18.5%.

Consider `Cc1csc(N2CCN(C(=O)CCc3ccccn3)CC2)n1`, for which the Percent Effect is -1.62% in assay [1]; 13.5% in assay [2]; -16% in assay [3]; 7.95% in [4]; 3.87% with Trypanosoma cruzi; -12.8% in assay [5]. The Percent Effect was 10.8% in [6]; 6.58% in the assay filed under Homo sapiens; 10.3% in [7]; 25.9% in [8]; -12.7% in [9].
